# Rows were chosen to be rich in hits. Some 19% of all compounds tested hit in one or more screens of this group.
# TDP1 inh: qHTS Assay for Inhibitors of Tyrosyl-DNA Phosphodiesterase (TDP1); Tyrosyl-DNA phosphodiesterase 1 (Homo sapiens), Q9NUW8; Potency, µM (highest dose often 130 µM), for inactives: top-dose activity change, negative = inhibition, actives largely listed as inhibitors; recombinant TDP1, AlphaScreen DNA substrate cleavage; hit rate 0.28% among 350,000; further: nearly all actives have a fitted effect of over 40% in size
# Target sequence (Q9NUW8 whole entry, looked up): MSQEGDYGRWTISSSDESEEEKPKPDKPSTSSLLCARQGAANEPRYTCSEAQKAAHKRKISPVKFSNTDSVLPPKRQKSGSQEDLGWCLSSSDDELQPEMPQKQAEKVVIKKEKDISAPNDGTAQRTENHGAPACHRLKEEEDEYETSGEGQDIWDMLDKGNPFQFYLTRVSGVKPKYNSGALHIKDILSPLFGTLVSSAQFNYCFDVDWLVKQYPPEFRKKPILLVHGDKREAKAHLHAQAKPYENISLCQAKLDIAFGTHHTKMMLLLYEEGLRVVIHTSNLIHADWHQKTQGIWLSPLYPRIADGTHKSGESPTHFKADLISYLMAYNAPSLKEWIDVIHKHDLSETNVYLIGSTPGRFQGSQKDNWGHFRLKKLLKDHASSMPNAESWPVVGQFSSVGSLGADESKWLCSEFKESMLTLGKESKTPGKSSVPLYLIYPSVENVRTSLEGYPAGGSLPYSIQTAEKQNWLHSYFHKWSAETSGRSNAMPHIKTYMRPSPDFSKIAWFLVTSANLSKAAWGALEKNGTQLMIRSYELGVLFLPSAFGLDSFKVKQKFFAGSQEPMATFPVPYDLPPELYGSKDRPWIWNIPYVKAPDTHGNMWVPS
#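 Tdp1 1 nM final; 15 min RT w/ cpd; substrate 15 nM, 5 min; beads 10 ug/ml, 10 min; AlphaScreen read. Neg ctrl: no enzyme.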
# RORg inh: qHTS for inhibitors of ROR gamma transcriptional activity | Drosophila S2 Gal4-RORgamma UAS-luciferase reporter, 20 h | Potency, µM (top dose mostly 53.6 µM), inactives show at the highest dose activity change, negative = inhibition, usual class: inhibitors | hit rate 5.4% among 310,000 | Nuclear receptor ROR-gamma (Mus musculus), P51450; further: nearly all actives have a fitted effect of over 60% in size
#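 Using a luciferase readout, inhibitors were identified by reduced reporter activity in Drosophila cells coexpressing a copper-inducible Gal4–ROR gamma fusion and UAS-driven Photinus luciferase, incubated 20 hr after 700 uM copper sulfate.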
# TDP1 cell noCPT: qHTS for Inhibitors of human tyrosyl-DNA phosphodiesterase 1 (TDP1): qHTS in cells in absence of CPT; DT40 Tdp1-/- hTDP1 cells, no CPT, ATP luminescence, 48 h; Potency, µM (series often up to 46.2 µM), without a hit: top-dose activity change, negative = growth inhibition, hits mostly inhibitors; hit rate 15% among 420,000; further: nearly all actives have a fitted effect of over 55% in size
#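 Chicken DT40 Tdp1-/- cells complemented with human TDP1, screened without camptothecin (DMSO vehicle only), 400 cells/well. Compounds pin-transferred, cells incubated at 37 °C for at least 48 hr. Growth read as ATP-dependent luminescence (CellTiter-Glo, 30 min at RT).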
# Gal4-VP16 FLuc: VP16 counterscreen qHTS for inhibitors of ROR gamma transcriptional activity | Drosophila S2 Gal4-VP16 UAS-luciferase, luminescence, 20 h | Potency, µM (doses to about 53.6 µM), without a hit: at the highest dose activity, negative = inhibition, actives largely listed as inhibitors | hit rate 3.5% among 310,000 | AID 2546, 2010;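 further: Gal4-VP16 expression switched on by copper sulfate through the metallothionein promoter; nearly all actives have a fitted effect of over 50% in size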
# TDP1 cell CPT: qHTS for Inhibitors of human tyrosyl-DNA phosphodiesterase 1 (TDP1): qHTS in cells in presence of CPT; hit rate 12% among 420,000; Potency, µM (top dose mostly 46.2 µM), without a hit: at the highest dose activity change, negative = growth inhibition, most hits filed as inhibitors; AID 686979, 2013; chicken DT40 Tdp1-/-;hTDP1 cells + 20 nM CPT, ATP luminescence, 48 h; further: nearly all actives have a fitted effect of over 55% in size
#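 Chicken DT40 Tdp1-/- cells stably complemented with human TDP1 were seeded at 400 cells/well in medium containing 20 nM camptothecin, exposed to pin-transferred compounds, and grown at 37 °C for at least 48 hr. Viability was read as ATP luminescence.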
# Starred values were filed as active, the others as inactive; ? = inconclusive; nt = not tested or not shown; [ ] = remark or other dose. The call rests on the fitted dose curve; in most records, active means well fitted curve in the direction sought with a large enough effect; inconclusive means small, poorly fitted or top-dose-only effect, or another doubt; inactive means no such curve, though single readings can be large; an effect the other way counts as inactive or inconclusive. On the % scale 0 is the no-effect control and ±100 the full control effect; potency means the concentration at half of the fitted maximal effect.
SMILES,TDP1 inh,RORg inh,TDP1 cell noCPT,Gal4-VP16 FLuc,TDP1 cell CPT
CC(=O)c1ccccc1NC(=O)COC(=O)c1cc[n+]([O-])cc1,-0.6%,nt,-2.6%,nt,10.5%
COC(=O)C1=C(CN2CCN(C)CC2)NC(=O)NC1c1cc(C)ccc1C (stereo not given),6.2%,-12.1%,-13.4%,-0.3%,-15.6%
Cn1c(NC(=O)c2cc(Cl)ccc2Cl)cc(=O)n(C)c1=O,2.5%,22.6%,0.8%,12.7%,3.5%
C/C=C(\C)CN1CCN(c2ccccc2F)CC1,nt,-10.0%,-3.3%,3.9%,-7.1%
Cc1cc(C=O)c(C)n1-c1ccc(N2CCCCC2)c([N+](=O)[O-])c1,11.6%,?,20.6µM*,-16.4%,8.2µM*
COc1cc(/C=N/n2cc(-c3ccccc3)[nH]c2=S)cc(OC)c1O,4.1%,?,?,-13.0%,?
CC(O)(c1cccnc1)c1nc(-c2cccc(C#N)c2)cs1 (stereo not given),nt,nt,14.6µM*,nt,16.4µM*
COC(=O)c1ccc2nc(-c3ccc(C#N)cc3)c(Cc3cccc(Cl)c3)n2c1,nt,nt,20.6µM*,nt,20.6µM*
CCOC(=O)C1CCN(C(=O)CCc2nnc3ccc(N4CCC(C)CC4)nn23)CC1,3.6%,-11.1%,?,-3.4%,18.4µM*
O=C(NNC(=S)Nc1ccccc1)C1CC1,3.8%,?,-4.6%,-0.4%,4.2%
CC(=O)NCCOc1nc(N(C)C)nc(N(C)C)n1,3.3%,-17.2%,2.2%,2.8%,0.5%
Cn1cccc1C(=O)N1CCC2(CC1)CCN(c1ccccn1)CC2,nt,27.6%,14.6µM*,-5.8%,?
Cc1cc(=O)oc2cc(O)cc(OCc3ccccc3)c12,nt,nt,16.4µM*,nt,?
O=C(c1ccccc1)c1ccc(-c2ccc(O)cc2)cc1,2.9%,3.55µM*,-27.0%,17.8µM*,-1.2%
COc1ccc(C(CNC(=O)CNC(=O)c2cc(OC)c(OC)c(OC)c2)N2CCOCC2)cc1 (stereo not given),7.0%,nt,9.6%,nt,-1.8%
COc1ccc(-c2cc3ncc(C(C)=O)c(C)n3n2)cc1,0.0%,24.0%,-12.0%,2.5%,-3.5%
Cc1cccc(Cn2cc(C(=O)Nc3cc(F)ccc3F)ccc2=O)c1,7.7%,nt,16.4µM*,nt,?
CCOC(=O)C1CCN(C(=O)c2cn(CCOC)c(=O)c3c2c2ccccc2n3C)CC1,1.9%,18.6%,-10.1%,-3.3%,-17.6%
COc1ccc(NC(=O)C2=CC(c3ccc(OC)cc3)=NS(=O)(=O)N2C)cc1,nt,?,20.6µM*,-7.1%,?
O=C(NC(Cc1c[nH]c2ccccc12)C(=O)O)/C(=C\c1ccccc1)NC(=O)c1ccccc1 (stereo not given),nt,0.2%,0.1%,3.6%,-7.6%
Nc1nonc1C(=O)NCCNc1ccc([N+](=O)[O-])cn1,0.0%,-0.9%,-17.9%,-1.5%,7.9%
CCOC(=O)Cn1nc(-c2ccccc2)c2cnc3ccc(OCC)cc3c21,9.3%,nt,20.6µM*,nt,13µM*
CC(=O)c1ccccc1C(=O)N1CCC(CCC(=O)NCc2ccc(F)cc2)CC1,nt,nt,?,nt,-22.5%
CCC1CCCCN1C(=S)NC1CCCCC1 (stereo not given),2.7%,10µM*,?,?,?
CN1CCN(S(=O)(=O)c2ccc(Br)s2)CC1,3.1%,8.9%,1.3%,0.4%,-14.5%
O=C(c1ccc([N+](=O)[O-])cc1)N(C1=NCCCCS1)c1ccccc1,2.3%,2.3%,-4.8%,0.0%,-22.4%
Cc1ccc(-n2nc3ccc(N)cc3n2)cc1,1.0%,?,1.9%,9.9%,-19.8%
Cn1c(SCC(=O)Nc2cc(C(C)(C)C)nn2-c2ccccc2)nc2ccccc21,2.7%,37.5%,11.6µM*,-22.0%,?
CCOc1ccc(NC(=S)N(CCOC)C(C)c2cccnc2)cc1 (stereo not given),0.0%,11.2µM*,-22.3%,-0.6%,15.5%

# Assay outcomes (PubChem BioAssay)
